Measured values taken from article PMC5700166.

Key:
[1] = target: T1, GST-Nv-NF-kB (Ser allele) (Nematostella vectensis, UniProt A7UNT2 2-411); test: protein-binding microarray (PBM); PBM: ~300 nM protein, 6 mM HEPES pH 7.8, 80 mM KCl, 0.5 mM EDTA, 0.5 mM EGTA, 6% glycerol, 35 ng/ul poly-dIdC, 1% milk, 1 h, room temperature; Ap Aiptasia and Nv Nematostella (sea anemones) / Co Capsaspora / Aq Amphimedon (sponge) / Dm Drosophila / Hu human; RHD is the Rel homology domain; high values mean tight binding; settings: dsDNA, one strand shown
T1 sequence: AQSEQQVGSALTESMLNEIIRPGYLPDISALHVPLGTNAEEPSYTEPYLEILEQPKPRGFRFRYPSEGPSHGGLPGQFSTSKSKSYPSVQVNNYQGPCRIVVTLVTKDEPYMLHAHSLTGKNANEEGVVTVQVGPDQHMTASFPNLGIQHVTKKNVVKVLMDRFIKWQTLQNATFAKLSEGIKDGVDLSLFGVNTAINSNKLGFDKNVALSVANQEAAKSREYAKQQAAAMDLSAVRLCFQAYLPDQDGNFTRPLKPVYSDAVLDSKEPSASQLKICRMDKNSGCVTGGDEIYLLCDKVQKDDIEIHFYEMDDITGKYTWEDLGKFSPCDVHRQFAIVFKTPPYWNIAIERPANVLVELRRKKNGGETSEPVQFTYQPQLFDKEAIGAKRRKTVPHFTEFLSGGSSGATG

GST-Hu-p50 = GST-Hu-p50 (Homo sapiens, UniProt P19838 7-356); test: as above; settings: dsDNA, one strand shown
Chain of GST-Hu-p50 (P19838 7-356): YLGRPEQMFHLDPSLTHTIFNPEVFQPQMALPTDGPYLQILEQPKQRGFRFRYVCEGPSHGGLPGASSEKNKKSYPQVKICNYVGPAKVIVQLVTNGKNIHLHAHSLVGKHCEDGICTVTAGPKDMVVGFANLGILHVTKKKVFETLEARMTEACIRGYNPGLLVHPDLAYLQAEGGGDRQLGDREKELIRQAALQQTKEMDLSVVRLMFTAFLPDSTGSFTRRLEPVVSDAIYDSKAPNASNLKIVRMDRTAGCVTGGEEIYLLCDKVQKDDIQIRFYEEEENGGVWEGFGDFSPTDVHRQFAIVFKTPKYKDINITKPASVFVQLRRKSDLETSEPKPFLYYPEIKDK

Sequence	binding signal [1] [z-score]	binding signal (GST-Hu-p50) [z-score]
CCGATTAACATCACGAGATTCCCTGATGTTAATCGGGTCTTGATTCGCTTGACGCTGCTG	3.97	2.64
CCGATTAACATCAGGGATTTTCATGATGTTAATCGGGTCTTGATTCGCTTGACGCTGCTG	4.23	4.44
CCGATTAACATCACCCACGAGGGTGATGTTAATCGGGTCTTGATTCGCTTGACGCTGCTG	1.02	2.01
CCGATTAACATCAAGGGATCCCCTGATGTTAATCGGGTCTTGATTCGCTTGACGCTGCTG	6.37	5.23
CCGATTAACATCAGGAAGACCCCTGATGTTAATCGGGTCTTGATTCGCTTGACGCTGCTG	1.11	3.37
CCGATTAACATCAAGGAAAAACCTGATGTTAATCGGGTCTTGATTCGCTTGACGCTGCTG	1.47	1.12
CCGATTAACATCAGGGATTCACCTGATGTTAATCGGGTCTTGATTCGCTTGACGCTGCTG	4.26	4.55
CCGATTAACATCAGGGGGTTAGATGATGTTAATCGGGTCTTGATTCGCTTGACGCTGCTG	3.46	3.95
CCGATTAACATCATTTCCCTTGATGATGTTAATCGGGTCTTGATTCGCTTGACGCTGCTG	3.44	2.51
CCGATTAACATCAGGGCTTTACCTGATGTTAATCGGGTCTTGATTCGCTTGACGCTGCTG	1.71	2.02
CCGATTAACATCAAAAATTCCGGTGATGTTAATCGGGTCTTGATTCGCTTGACGCTGCTG	1.4	3.12
CCGATTAACATCAGGGGAGAATATGATGTTAATCGGGTCTTGATTCGCTTGACGCTGCTG	6.21	4.46
